From the supplement of paper PMC10849652
Of roughly 7,900 targets only a part is listed; those with a hit were picked by preference. About 0.6% of all pairs of compound and target were hits. Unmarked numbers belong to inactive results.

Columns and labels:
Test in all cases: log2 fold change, soluble protein after heating vs DMSO (PISA); higher = thermal stabilisation; K562 cells, 10 uM, 30 min; active = over 0.2 and 3.5 SD of the protein, either way, in both replicates (recomputed)
[1] = compound: COC1=CC=C(C=C1)CN2C=CC3=C2C=C(C=C3)C(=O)NO
In short: (§1)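 K562 cells at 2×10^6 cells/mL were exposed to 10 μM compound for 30 min, then aliquots were heated for 3 min across 48°C-58°C, pooled, and extracted in PBS containing 0.5% NP-40 at 4°C. The supernatant after 21,000xg for 90 min was taken as soluble protein and measured by TMTpro 16plex LC-MS/MS with channel sums equalised. Thermal stability is reported relative to control samples, with values from duplicates. Fold changes are given on a log2 scale.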

[2] = compound: CON(C)C(=O)N1N=C(c2cc(F)ccc2F)S[C@@]1(CCCN)c1ccccc1 [filanesib]
In short: as §1

[3] = compound: CO[C@H]1C[C@@H]2CC[C@@H](C)[C@@](O)(O2)C(=O)C(=O)N2CCCC[C@H]2C(=O)O[C@H]([C@H](C)C[C@@H]2CC[C@H](n3cnnn3)[C@H](OC)C2)CC(=O)[C@H](C)/C=C(\C)[C@@H](O)[C@@H](OC)C(=O)[C@H](C)C[C@H](C)/C=C/C=C/C=C/1C [zotarolimus]
In short: as §1

[4] = compound: COc1cc(C(=O)O)ccc1NC(=O)[C@@H]1N[C@@H](CC(C)(C)C)[C@](C#N)(c2ccc(Cl)cc2F)[C@H]1c1cccc(Cl)c1F [idasanutlin]
In short: as §1

[5] = compound: COc1cc(Nc2ncc3c(n2)-c2ccc(Cl)cc2C(c2c(F)cccc2OC)=NC3)ccc1C(=O)O [alisertib]
In short: as §1

[6] = compound: COc1cc2nc(-c3cc(F)ccc3O)nc(N[C@@H]3CNC[C@H]3C(C)(C)O)c2cc1OC
In short: as §1

[7] = compound: COc1cc2ncnc(Nc3ccc(F)c(Cl)c3)c2cc1OCCCN1CCOCC1 [gefitinib]
In short: as §1

[8] = compound: COc1cccc2cc(-c3nc([C@H]4CC[C@H](C(=O)O)CC4)n4ncnc(N)c34)[nH]c12
In short: as §1

[9] = compound: CS(=O)(=O)CCNCc1ccc(-c2ccc3ncnc(Nc4ccc(OCc5cccc(F)c5)c(Cl)c4)c3c2)o1 [lapatinib]
In short: as §1

[10] = compound: CS(=O)(=O)N1CCN(Cc2cc3nc(-c4cccc5[nH]ncc45)nc(N4CCOCC4)c3s2)CC1 [pictilisib]
In short: as §1

[11] = compound: CS(=O)(=O)c1ccc(-c2cnc(N)c(C(=O)Nc3ccccc3)n2)cc1
In short: as §1

[12] = compound: C[C@@H](Oc1cc(-c2cnn(C3CCNCC3)c2)cnc1N)c1c(Cl)ccc(F)c1Cl [crizotinib]
In short: as §1

[13] = compound: C[C@@H]1COCCN1C2=NC(=NC(=C2)C3(CC3)S(=O)(=O)C)C4=C5C=CNC5=CC=C4
In short: as §1

[14] = compound: C[C@H](C1=CC=C(C=C1)C(=O)NC2=C3C=CNC3=NC=C2)N
In short: as §1

[15] = compound: C[C@H](Nc1ncnc2nc[nH]c12)c1cc2cccc(Cl)c2c(=O)n1-c1ccccc1 [duvelisib]
In short: as §1

[16] = compound: Cc1cc(Nc2cc(CN3CCOCC3)c3nc(C)c(Cc4ccc(Cl)cc4F)n3n2)n[nH]1 [gandotinib]
In short: as §1

[17] = compound: Cc1cc(Nc2cc(N3CCN(C)CC3)nc(Sc3ccc(NC(=O)C4CC4)cc3)n2)n[nH]1 [tozasertib]
In short: as §1

[18] = compound: Cc1cc(SCc2sc(-c3ccc(C(F)(F)F)cc3)nc2C)ccc1OCC(=O)O
In short: as §1

[19] = compound: Cc1ccc(-n2nc(C(C)(C)C)cc2NC(=O)Nc2ccc(OCCN3CCOCC3)c3ccccc23)cc1 [doramapimod]
In short: as §1

[20] = compound: Cc1ccc(C(=O)N(CCCN)[C@@H](c2nc3cc(Cl)ccc3c(=O)n2Cc2ccccc2)C(C)C)cc1 [ispinesib]
In short: as §1

Chain of UniProt P22314 (P22314 whole entry, looked up): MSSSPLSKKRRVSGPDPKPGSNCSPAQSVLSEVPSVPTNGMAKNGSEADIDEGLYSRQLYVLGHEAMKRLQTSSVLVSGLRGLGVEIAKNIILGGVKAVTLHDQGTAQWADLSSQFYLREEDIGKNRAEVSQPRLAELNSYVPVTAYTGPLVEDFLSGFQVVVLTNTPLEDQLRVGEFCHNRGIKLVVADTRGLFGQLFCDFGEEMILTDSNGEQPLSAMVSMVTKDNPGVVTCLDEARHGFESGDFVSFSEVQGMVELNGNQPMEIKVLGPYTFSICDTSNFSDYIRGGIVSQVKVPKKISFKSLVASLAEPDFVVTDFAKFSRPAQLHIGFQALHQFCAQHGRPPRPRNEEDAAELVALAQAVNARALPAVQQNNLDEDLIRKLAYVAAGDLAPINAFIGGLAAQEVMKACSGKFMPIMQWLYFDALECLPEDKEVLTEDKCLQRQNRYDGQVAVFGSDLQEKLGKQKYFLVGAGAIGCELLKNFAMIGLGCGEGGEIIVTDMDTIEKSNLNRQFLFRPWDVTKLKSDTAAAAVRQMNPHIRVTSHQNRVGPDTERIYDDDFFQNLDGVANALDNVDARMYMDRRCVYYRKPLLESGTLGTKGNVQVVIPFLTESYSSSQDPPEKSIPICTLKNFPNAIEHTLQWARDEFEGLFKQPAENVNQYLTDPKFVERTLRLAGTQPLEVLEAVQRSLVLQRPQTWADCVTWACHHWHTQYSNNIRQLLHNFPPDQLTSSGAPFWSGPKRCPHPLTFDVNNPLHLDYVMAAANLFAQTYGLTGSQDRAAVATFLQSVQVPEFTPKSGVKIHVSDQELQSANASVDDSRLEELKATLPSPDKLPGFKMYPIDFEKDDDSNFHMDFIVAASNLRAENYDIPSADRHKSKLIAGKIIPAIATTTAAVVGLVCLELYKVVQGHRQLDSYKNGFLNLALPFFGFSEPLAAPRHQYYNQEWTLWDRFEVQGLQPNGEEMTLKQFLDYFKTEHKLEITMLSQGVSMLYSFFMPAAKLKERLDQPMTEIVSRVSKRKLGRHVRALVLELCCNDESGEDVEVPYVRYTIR
Chain of UniProt Q15061 (Q15061 whole entry, looked up): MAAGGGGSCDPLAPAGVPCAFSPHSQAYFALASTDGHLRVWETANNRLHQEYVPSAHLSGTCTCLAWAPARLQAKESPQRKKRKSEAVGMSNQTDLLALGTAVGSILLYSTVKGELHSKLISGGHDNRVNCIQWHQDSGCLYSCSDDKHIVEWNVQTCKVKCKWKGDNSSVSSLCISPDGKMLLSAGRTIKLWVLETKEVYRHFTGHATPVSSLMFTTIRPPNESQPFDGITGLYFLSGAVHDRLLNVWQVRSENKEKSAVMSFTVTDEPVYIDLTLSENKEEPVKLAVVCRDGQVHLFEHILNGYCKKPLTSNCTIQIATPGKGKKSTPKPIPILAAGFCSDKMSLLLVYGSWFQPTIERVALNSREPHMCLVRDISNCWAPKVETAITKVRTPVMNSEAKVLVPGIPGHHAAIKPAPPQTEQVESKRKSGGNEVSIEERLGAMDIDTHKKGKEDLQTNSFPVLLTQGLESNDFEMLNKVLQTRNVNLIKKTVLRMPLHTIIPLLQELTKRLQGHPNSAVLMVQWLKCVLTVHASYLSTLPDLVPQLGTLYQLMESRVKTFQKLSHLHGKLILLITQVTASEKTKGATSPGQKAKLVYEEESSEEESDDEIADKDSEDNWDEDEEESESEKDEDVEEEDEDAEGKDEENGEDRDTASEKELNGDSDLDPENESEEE
Chain of UniProt O95379 (O95379 whole entry, looked up): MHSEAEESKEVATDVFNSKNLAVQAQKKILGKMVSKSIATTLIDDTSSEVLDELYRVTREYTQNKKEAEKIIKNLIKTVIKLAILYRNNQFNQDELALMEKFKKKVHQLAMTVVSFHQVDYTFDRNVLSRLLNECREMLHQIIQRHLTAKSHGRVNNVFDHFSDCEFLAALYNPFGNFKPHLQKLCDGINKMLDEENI
Chain of UniProt O43592 (O43592 whole entry, looked up): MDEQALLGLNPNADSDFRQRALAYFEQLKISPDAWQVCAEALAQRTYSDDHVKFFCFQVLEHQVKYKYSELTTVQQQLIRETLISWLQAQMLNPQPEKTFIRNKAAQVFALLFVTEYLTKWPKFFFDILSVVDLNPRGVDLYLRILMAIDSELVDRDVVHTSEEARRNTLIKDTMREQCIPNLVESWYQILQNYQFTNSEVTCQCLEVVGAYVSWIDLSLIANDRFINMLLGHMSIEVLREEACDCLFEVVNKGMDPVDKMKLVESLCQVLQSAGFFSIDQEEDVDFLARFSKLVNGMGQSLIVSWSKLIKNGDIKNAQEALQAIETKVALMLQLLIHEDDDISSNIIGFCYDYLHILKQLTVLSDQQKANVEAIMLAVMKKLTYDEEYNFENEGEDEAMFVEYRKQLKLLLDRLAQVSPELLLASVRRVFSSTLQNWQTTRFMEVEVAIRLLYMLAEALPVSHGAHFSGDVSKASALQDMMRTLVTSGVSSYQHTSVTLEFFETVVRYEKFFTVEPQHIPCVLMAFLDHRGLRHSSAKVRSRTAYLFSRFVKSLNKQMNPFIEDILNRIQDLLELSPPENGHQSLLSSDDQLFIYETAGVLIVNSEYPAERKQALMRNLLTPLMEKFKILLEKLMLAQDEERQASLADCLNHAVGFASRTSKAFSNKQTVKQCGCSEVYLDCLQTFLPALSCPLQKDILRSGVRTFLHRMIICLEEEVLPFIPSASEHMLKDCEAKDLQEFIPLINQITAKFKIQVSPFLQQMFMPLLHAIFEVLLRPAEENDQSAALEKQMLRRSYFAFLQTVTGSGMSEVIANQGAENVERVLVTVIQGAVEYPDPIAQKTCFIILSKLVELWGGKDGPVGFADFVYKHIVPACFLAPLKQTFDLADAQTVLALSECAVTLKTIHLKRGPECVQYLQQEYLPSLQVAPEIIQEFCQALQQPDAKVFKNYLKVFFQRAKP
Chain of UniProt A0JNW5 (A0JNW5 whole entry, looked up): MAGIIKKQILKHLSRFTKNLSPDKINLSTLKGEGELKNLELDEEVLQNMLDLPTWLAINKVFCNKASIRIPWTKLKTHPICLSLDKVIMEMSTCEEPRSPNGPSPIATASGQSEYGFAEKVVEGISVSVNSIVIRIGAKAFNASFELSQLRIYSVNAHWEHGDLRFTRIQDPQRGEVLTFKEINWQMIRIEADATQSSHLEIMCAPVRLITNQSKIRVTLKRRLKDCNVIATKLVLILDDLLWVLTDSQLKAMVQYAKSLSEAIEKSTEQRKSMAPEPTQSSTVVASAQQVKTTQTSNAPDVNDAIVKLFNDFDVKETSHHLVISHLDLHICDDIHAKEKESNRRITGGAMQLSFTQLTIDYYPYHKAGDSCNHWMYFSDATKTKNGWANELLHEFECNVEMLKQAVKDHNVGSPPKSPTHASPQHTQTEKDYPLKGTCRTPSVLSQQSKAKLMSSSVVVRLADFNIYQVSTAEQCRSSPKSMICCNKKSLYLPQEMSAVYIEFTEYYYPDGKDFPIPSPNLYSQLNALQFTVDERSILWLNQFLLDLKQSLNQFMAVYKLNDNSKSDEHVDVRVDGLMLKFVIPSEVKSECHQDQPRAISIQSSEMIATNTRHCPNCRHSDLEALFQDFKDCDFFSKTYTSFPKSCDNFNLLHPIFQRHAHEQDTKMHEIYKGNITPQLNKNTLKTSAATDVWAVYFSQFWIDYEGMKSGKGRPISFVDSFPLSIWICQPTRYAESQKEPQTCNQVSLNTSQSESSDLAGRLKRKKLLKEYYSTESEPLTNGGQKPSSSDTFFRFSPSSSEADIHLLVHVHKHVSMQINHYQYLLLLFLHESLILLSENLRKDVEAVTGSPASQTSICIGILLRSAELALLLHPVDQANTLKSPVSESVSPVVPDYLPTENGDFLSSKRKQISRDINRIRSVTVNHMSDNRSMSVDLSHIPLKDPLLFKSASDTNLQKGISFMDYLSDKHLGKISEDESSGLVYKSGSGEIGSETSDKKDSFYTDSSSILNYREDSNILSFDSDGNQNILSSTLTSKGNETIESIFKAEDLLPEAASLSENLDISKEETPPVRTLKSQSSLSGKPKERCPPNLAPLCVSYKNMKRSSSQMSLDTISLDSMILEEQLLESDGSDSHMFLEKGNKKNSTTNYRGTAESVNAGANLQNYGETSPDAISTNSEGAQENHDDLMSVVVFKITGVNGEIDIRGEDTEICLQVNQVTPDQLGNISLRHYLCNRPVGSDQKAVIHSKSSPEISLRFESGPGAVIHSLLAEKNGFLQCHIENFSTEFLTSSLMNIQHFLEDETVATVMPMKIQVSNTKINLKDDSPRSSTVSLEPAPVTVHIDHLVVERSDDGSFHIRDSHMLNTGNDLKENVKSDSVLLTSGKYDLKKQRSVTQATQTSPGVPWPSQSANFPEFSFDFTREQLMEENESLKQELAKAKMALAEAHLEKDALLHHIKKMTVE
Chain of UniProt Q86WV6 (Q86WV6 whole entry, looked up): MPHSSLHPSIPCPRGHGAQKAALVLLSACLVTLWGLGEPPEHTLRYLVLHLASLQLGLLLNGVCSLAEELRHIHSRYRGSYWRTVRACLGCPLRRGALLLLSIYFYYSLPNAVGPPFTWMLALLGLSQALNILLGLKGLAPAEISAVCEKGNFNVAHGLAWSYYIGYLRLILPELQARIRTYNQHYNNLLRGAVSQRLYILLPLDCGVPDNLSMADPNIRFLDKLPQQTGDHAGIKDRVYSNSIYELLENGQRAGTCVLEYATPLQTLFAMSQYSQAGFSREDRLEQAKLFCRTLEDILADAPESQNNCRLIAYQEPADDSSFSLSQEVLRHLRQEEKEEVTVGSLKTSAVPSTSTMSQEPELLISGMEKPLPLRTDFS
Chain of UniProt O43396 (O43396 whole entry, looked up): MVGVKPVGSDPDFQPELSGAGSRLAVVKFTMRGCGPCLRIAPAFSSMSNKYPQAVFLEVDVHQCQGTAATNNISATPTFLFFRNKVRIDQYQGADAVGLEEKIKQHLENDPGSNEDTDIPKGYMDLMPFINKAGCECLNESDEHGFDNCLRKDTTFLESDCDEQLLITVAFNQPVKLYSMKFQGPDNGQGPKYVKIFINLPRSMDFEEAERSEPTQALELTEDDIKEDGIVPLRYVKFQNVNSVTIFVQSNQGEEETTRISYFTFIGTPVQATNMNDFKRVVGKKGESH

Target | log2 fold change [1] | log2 fold change [2] | log2 fold change [3] | log2 fold change [4] | log2 fold change [5] | log2 fold change [6] | log2 fold change [7] | log2 fold change [8] | log2 fold change [9] | log2 fold change [10] | log2 fold change [11] | log2 fold change [12] | log2 fold change [13] | log2 fold change [14] | log2 fold change [15] | log2 fold change [16] | log2 fold change [17] | log2 fold change [18] | log2 fold change [19] | log2 fold change [20]
TRMT61A (UniProt Q96FX7) | 0.083 | 0.136 | 0.077 | 0.025 | -0.017 | -0.192 | -0.051 | -0.057 | 0.03 | -0.18 | -0.017 | -0.046 | -0.201 | 0.168 | -0.004 | 0.168 | -0.016 | 0.106 | 0.011 | -0.093
TMEM161A (UniProt Q9NX61) | -0.021 | -0.148 | -0.072 | -0.167 | 0.009 | -0.033 | -0.01 | 0.051 | 0.075 | -0.106 | -0.038 | -0.026 | -0.006 | 0.001 | -0.032 | -0.156 | -0.145 | 0.051 | -0.023 | -0.251
XPOT (UniProt O43592) | 0.011 | -0.052 | 0.022 | -0.073 | -0.059 | 0.033 | -0.023 | -0.046 | -0.028 | 0.023 | 0.009 | -0.123 | 0.024 | -0.001 | 0.005 | -0.177 | 0.15 | 0.068 | -0.011 | -0.12
UBAP2L isoform 5 (UniProt Q14157) | -0.026 | -0.014 | -0.03 | -0.047 | -0.034 | 0 | -0.019 | 0.012 | 0 | -0.015 | -0.028 | 0.051 | -0.07 | -0.007 | 0.035 | 0.007 | -0.013 | 0.016 | -0.038 | 0.026
TNFAIP8 isoform 4 (UniProt O95379) | 0.027 | -0.015 | 0.085 | -0.055 | -0.01 | 0.046 | 0.028 | 0.041 | 0.065 | -0.027 | 0.005 | 0 | 0.122 | -0.099 | 0.019 | -0.073 | -0.076 | -0.046 | -0.016 | -0.046
WDR43 (UniProt Q15061) | -0.014 | -0.019 | -0.017 | -0.072 | -0.061 | 0.058 | -0.006 | 0.042 | -0.025 | 0.06 | 0.008 | 0.08 | 0.016 | -0.051 | 0.062 | 0.009 | -0.012 | -0.053 | -0.035 | 0.081
UBA1 (UniProt P22314) | 0.029 | -0.077 | -0.021 | -0.014 | 0.05 | 0.047 | 0.05 | -0.053 | -0.06 | -0.019 | 0.127 | -0.338 | 0.091 | 0.017 | -0.014 | -0.068 | 0.066 | 0.148 | -0.031 | -0.11
UQCR10 (UniProt Q9UDW1) | -0.084 | -0.05 | -0.02 | 0.031 | -0.005 | 0.037 | -0.028 | 0.022 | -0.038 | -0.063 | -0.036 | 0.079 | 0.071 | -0.043 | 0.089 | -0.403 (active) | 0.013 | 0.013 | -0.025 | 0.095
UGGT1 (UniProt Q9NYU2) | -0.041 | -0.008 | 0.012 | -0.014 | -0.07 | 0.009 | -0.006 | -0.01 | 0.035 | -0.005 | 0.013 | 0 | 0.012 | 0.009 | -0.005 | 0.005 | 0.008 | 0.016 | 0.017 | 0.012
TOM1L1 (UniProt O75674) | -0.006 | 0.06 | 0.008 | -0.142 | -0.073 | 0.061 | 0.056 | -0.051 | -0.007 | -0.076 | -0.001 | 0.08 | 0.184 | -0.059 | 0.102 | -0.342 (active) | -0.03 | 0.011 | -0.021 | -0.016
TMEM173 (UniProt Q86WV6) | -0.177 | 0.007 | 0.025 | -0.209 | -0.073 | 0.034 | -0.013 | -0.008 | -0.062 | -0.037 | 0.042 | 0.147 | 0.041 | 0.004 | 0.017 | -0.151 | 0.01 | 0.078 | 0.023 | 0.037
UPF3B (UniProt Q9BZI7) | -0.044 | 0.26 | -0.015 | 0.209 | -0.048 | 0.187 | 0.061 | -0.114 | 0.234 | -0.058 | 0 | 0.091 | -0.63 | 0.542 | -0.125 | 0.452 | 0.071 | 0.064 | 0.295 | -0.222
UHRF1BP1L (UniProt A0JNW5) | -0.027 | 0.038 | 0.093 | -0.073 | -0.08 | 0.179 | 0.05 | 0.034 | -0.006 | -0.046 | 0.001 | -0.04 | 0.031 | -0.002 | 0.091 | -0.038 | -0.025 | -0.024 | 0.046 | 0.2
TXN2 (UniProt Q99757) | 0.039 | 0.015 | 0.211 | 0.108 | -0.19 | -0.015 | 0.042 | -0.023 | -0.078 | -0.186 | -0.001 | 0.128 | -0.047 | -0.317 (active) | 0.031 | 0.105 | 0.009 | -0.026 | -0.034 | 0.028
UHRF1BP1 (UniProt Q6BDS2) | -0.025 | 0.079 | 0.161 | -0.029 | -0.033 | 0.104 | 0.045 | 0.037 | 0.038 | 0.032 | 0.003 | 0.086 | 0.001 | -0.009 | 0.124 | -0.004 | -0.014 | -0.014 | 0.014 | 0.12
TXNL1 (UniProt O43396) | 0.169 | 0.075 | 0.047 | -0.003 | -0.005 | 0.084 | 0.05 | -0.001 | 0.006 | 0.017 | 0.027 | 0.067 | -0.01 | -0.028 | 0.013 | -0.076 | 0.038 | 0.068 | -0.049 | 0.07
